DT40 TDP1 CPT = DT40-hTDP1 cell growth loss with CPT | chicken DT40 Tdp1-/-;hTDP1 cells + 20 nM CPT, ATP luminescence, 48 h | 420,000 tested, 12% active | Potency, µM (series often up to 46.2 µM), for inactives: at the top dose activity change, negative = growth inhibition, most hits filed as inhibitors | AID 686979; note: potency is the fitted concentration of half-maximal effect; % is set by controls: 0 for no effect and ±100 for the full control effect; nearly all actives have a fitted effect of over 55% in size
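Chicken DT40 Tdp1-/- cells complemented with human TDP1, 400 cells/well, exposed to compounds plus 20 nM camptothecin for at least 48 h at 37 C; viability read as ATP content by CellTiter-Glo luminescence.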
BCR signal inh = blocks chronic active B-cell receptor signaling; ABC-DLBCL IkBa-CBG/CBR reporter, luminescence ratio, 4 h; Potency, µM (doses to about 46.1 µM), for inactives: at the top dose activity change, negative = inhibition, hits mostly inhibitors; 340,000 tested, 0.05% active; active = well fitted inhibition curve with a large enough effect in the signal ratio, with a control signal flat, not every such curve was filed as active; inconclusive = small, poorly fitted or top-dose-only effect, or effect the other way, or a change in a side signal; the % refers to the signal ratio;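 note: potency is the fitted concentration of half-maximal effect; plate controls were basal doxycycline-induced cells for no effect and cells given 10 µM MG132 for full effect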
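Compounds up to 46 uM were incubated four hours with TMD8 cells whose green CBG68 luciferase is fused to IkappaBalpha; red CBR luminescence normalised the signal, and concentration-effect curves were fitted to fusion, red and ratio data.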
IL1B secr inh = inflammasome signaling inhibition, IL-1 beta readout. THP-1 LPS/ATP IL-1B secretion, AlphaLISA, 16 h; hits give low values. activity change, % at 57.5 µM. AID 743279. 360,000 tested, 4.7% active; in the data active = activity change below about -50%; inconclusive = mostly about -30% to -49%; note: % is set by controls: 0 for no effect and ±100 for the full control effect
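Secreted IL-1B measured by AlphaLISA bead assay after 16 h compound exposure of THP-1 cells; compounds (final up to 57.5 uM) added 1 h before LPS (250 ng/mL) and ATP (1.25 mM) stimulation; lower signal means less secretion.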
MCF10A rereplic = inducers of DNA re-replication in MCF 10A breast cells; MCF 10A DNA re-replication, Hoechst nuclear intensity, 48 h; Potency, µM (series often up to 46.1 µM), for the others: at the highest dose activity, positive = re-replication, hits mostly activators; 350,000 tested, 2.9% active; note: potency is the fitted concentration of half-maximal effect; % of control where 0% means no effect; nearly all actives have a fitted effect of over 50% in size
SW480 rereplic = inducers of DNA re-replication in SW480 colon cancer cells | SW480 DNA re-replication, Hoechst DNA content imaging, 48 h | AID 624297 | 340,000 tested, 1.8% active | Potency, µM (doses to about 46.1 µM), inactives show at the highest dose re-replication activation, actives largely listed as activators; note: potency is the fitted concentration of half-maximal effect; % of control where 0% means no effect; nearly all actives have a fitted effect of over 55% in size
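Treated cells incubate 48 hr (37 C, 5% CO2), are stained 40 min with Hoechst, and nuclear fluorescence is enumerated; a rise in nuclei with high DNA signal marks re-replication.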
TDP1 cell noCPT = qHTS for Inhibitors of human tyrosyl-DNA phosphodiesterase 1 (TDP1): qHTS in cells in absence of CPT; 420,000 tested, 15% active; DT40 Tdp1-/- hTDP1 cells, no CPT, ATP luminescence, 48 h; Potency, µM (series often up to 46.2 µM), for the others: top-dose activity change, negative = growth inhibition, hits mostly inhibitors; AID 686978, 2013; note: potency is the fitted concentration of half-maximal effect; % is set by controls: 0 for no effect and ±100 for the full control effect; nearly all actives have a fitted effect of over 55% in size
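No-CPT arm: Tdp1-/-;hTDP1 DT40 cells (400/well) plus compounds, incubated ≥48 hr at 37 °C. Readout CellTiter-Glo luminescence.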
The depositor's hits bear a star; ? = inconclusive; . = no result given. Rows were chosen to be rich in hits. Some 19% of all compounds tested hit in one or more screens of this group. Unless noted, calls come from the whole dose curve; as a rule, active = well fitted curve in the direction sought with a large enough effect; inconclusive = small, poorly fitted or top-dose-only effect, or another doubt; inactive = no such curve, though single readings can be large; an effect the other way counts as inactive or inconclusive.

SMILES	DT40 TDP1 CPT	BCR signal inh	IL1B secr inh	MCF10A rereplic	SW480 rereplic	TDP1 cell noCPT
CCS(=O)(=O)Nc1ccc(C(=O)c2ccccc2)cc1	-11%	?	-52*	2%	0%	-17%
Cc1cc(C)c2nc(SCC(=O)NCCC3=CCCCC3)cc(C)c2c1	?	1%	9	10%	3%	21µM*
COC(=O)c1cc(-c2c(-c3cc(OC)c(OC)c(OC)c3)noc2C)cc([N+](=O)[O-])c1	16µM*	?	15	?	27%	16µM*
CC1CCc2c(sc(NC(=O)Cc3ccccc3)c2C(=O)Nc2ccc(Cl)cc2)C1 (centres undefined)	15µM*	.	.	.	.	?
CC1=Nc2cc(C(=O)NCCCOC(C)C)ccc2Sc2ccc(C)cc21	5.2µM*	?	43	9.2µM*	6.5µM*	4.6µM*
COc1ccc(CNC(=O)NC2CCCCC2)cc1	-4%	?	5	3.7µM*	18µM*	0%
COc1ccc(NC(=O)C(C)n2nc(-c3ccc(C)c(C)c3)ccc2=O)cc1OC (centres undefined)	23µM*	.	.	.	.	16µM*
OC[C@@H]1CN(Cc2ccccc2)C[C@H](n2cnc3c(NCc4ccco4)ncnc32)O1	-18%	.	0	.	.	-6%
COC(=O)[C@@H](Cc1c[nH]c2ccccc12)NC(=O)CCC(=O)c1ccc(F)cc1	-9%	3%	0	0%	3%	20%
CCc1ccc(Nc2ccc3nonc3c2[N+](=O)[O-])cc1	-7%	.	-18	-1%	-93%	?
O=C(CNC(=O)c1cccc(F)c1)N/N=C/c1cc(Br)ccc1OCc1ccccc1	?	7%	-17	?	14%	?
CC1=N/C(=C\c2ccc3c(c2)OCO3)C(=O)N1c1ccc(C(=O)O)cc1	?	-3%	9	1%	-8%	?
O=C(NCCc1ccccc1)C1CCC(Cn2c(=O)c3ccccc3n(Cc3cccc(Cl)c3)c2=O)CC1 (centres undefined)	?	.	25	-1%	4%	15µM*
C=CCCC(=O)Nc1nc(C)c(-c2csc(Nc3cccc(OC)c3)n2)s1	16µM*	?	0	-46%	?	16µM*
O=c1cc(CN2CCN(Cc3ccc(F)cc3)C(CCO)C2)[nH]c2ccccc12 (centres undefined)	34%	-1%	18	0%	2%	0%
CCN(C(=O)COC(=O)CCC(=O)c1cccs1)c1c(N)n(Cc2ccccc2)c(=O)[nH]c1=O	0%	7%	11	-1%	-2%	-12%
CNc1nc2ccccc2n1/N=C/c1cccc(OC)c1OC	?	9%	-6	17%	-13%	21µM*
CCCCC(=O)Nc1cccc(-c2nnc(-c3ccccc3)o2)c1	23µM*	-19%	?	-11%	-7%	23µM*
O=S(=O)(c1ccc(F)cc1)N1CCC(n2c(C(F)(F)F)nc3cccnc32)CC1	12µM*	.	.	.	.	-103%
CC1CCCN(C(=O)c2ccc(S(=O)(=O)N3CCC(c4nc5ccccc5s4)CC3)cc2)C1 (centres undefined)	12µM*	.	-70*	?	2%	6.5µM*
N#CC1=C(N)Oc2cc(N)ccc2C1c1cccnc1 (centres undefined)	?	1%	16	?	?	16µM*
CCN1CCN(c2cc(C)c3cc(NC(=S)N4CCN(c5ccccc5F)CC4)ccc3n2)CC1	7%	8%	-9	13%	15%	-1%
Cc1oc2ncn(C)c(=O)c2c1C(=O)Nc1ccc(F)cc1	-1%	.	.	.	.	-20%
CCn1c(N)[n+](CC(=O)Nc2ccc(SC(F)F)cc2)c2ccccc21	?	0%	-97*	?	?	13µM*
OC[C@@H]1CN(CCN2CCOCC2)C[C@H](n2cnc3c(NC4CCCC4)ncnc32)O1	3%	.	22	.	.	-5%
SMILES	DT40 TDP1 CPT	BCR signal inh	IL1B secr inh	MCF10A rereplic	SW480 rereplic	TDP1 cell noCPT
Cc1cc(O)ccc1Nc1nc(-c2sc(N)nc2C)cs1	3%	?	31	-5%	-3%	-14%
CCCCOC(=O)COc1ccc(Cl)cc1Cl	0%	8%	12	10%	-10%	2%
Cc1cc(C(=O)N2CCc3ccccc3C2)c(C)o1	16µM*	.	-15	-2%	-6%	?
COC(=O)c1ccc(/C=N/NC(=O)CC(=O)NC(C)C)cc1	-7%	16%	22	?	0%	1%
CC(NC(=O)/C=C/c1ccco1)c1nc2ccccc2n1Cc1cccc(Cl)c1 (centres undefined)	?	-26%	-20	?	11%	?
CC1(C)COC(c2ccc(F)c([N+](=O)[O-])c2)=N1	16µM*	?	-102*	23µM*	?	16µM*
CC1(c2ccccc2)NC(=O)N(CC(=O)Nc2ccc(N3CCOCC3)cc2)C1=O (centres undefined)	?	1%	-4	?	-7%	13%
O=C(Nc1ccc(Br)cc1F)c1cc2nc(-c3ccco3)cc(C(F)(F)Cl)n2n1	-13%	.	.	.	.	-10%
O=C(NCC(c1ccco1)N1CCc2ccccc2C1)c1cccc(Br)c1 (centres undefined)	-3%	11%	-11	?	3%	?
COc1ccc(/C=C(/NC(=O)c2ccc([N+](=O)[O-])cc2)C(=O)NCCCN(C)C)cc1	4%	0%	-1	1%	-2%	-7%
CCc1cccc(C)c1NC(=O)CN1CCN(S(=O)(=O)c2ccc(C(C)(C)C)cc2)CC1	-42%	-7%	?	?	-33%	23µM*
Cc1nn(Cc2ccc(F)cc2)c2sc(C(=O)Nc3nccs3)cc12	-3%	0%	20	?	1%	-9%
CSCc1c(C(=O)Nc2ccccc2N2CCOCC2)oc2ccccc12	16µM*	2%	29	14%	?	7.3µM*
COCCNC(=O)c1cc2n(n1)CCCN(Cc1ccc(C)cc1)C2=O	-16%	.	.	.	.	-4%

Screening results (PubChem)
